Only some compounds are listed: those with a hit (about 0.97% of all), similar ones and a draw of the others.
TcdB inh = inhibitors of Clostridioides difficile toxin B glycohydrolase; P18177; TcdB glycohydrolase enzymatic assay, plate reader; inhibition, % at 9.99 µM; 350,000 tested, 0.24% active; AID 652162; in the data active = inhibition above about 10%
Mtb UGM inh = inhibitors of M. tuberculosis UDP-galactopyranose mutase | P9WIQ1 | purified UGM, fluorescence polarization probe displacement | inhibition, % at 10 µM | 320,000 tested, 0.06% active; in the data active = inhibition above about 10%, passing the limit was not always enough
Target sequence (P9WIQ1 whole entry, looked up): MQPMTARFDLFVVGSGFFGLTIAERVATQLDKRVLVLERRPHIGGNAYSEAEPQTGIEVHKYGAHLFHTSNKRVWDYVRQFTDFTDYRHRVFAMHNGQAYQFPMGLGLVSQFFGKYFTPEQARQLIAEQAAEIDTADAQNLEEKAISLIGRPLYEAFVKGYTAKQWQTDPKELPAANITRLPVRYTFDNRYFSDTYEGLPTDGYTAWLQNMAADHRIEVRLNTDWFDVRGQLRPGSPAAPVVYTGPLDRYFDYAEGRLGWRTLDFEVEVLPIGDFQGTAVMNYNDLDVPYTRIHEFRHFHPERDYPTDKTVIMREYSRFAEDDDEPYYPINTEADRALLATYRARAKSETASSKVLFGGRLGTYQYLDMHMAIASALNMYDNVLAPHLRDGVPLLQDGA
Mtb betalactam = beta-lactam sensitization of Mtb H37Rv | inhibition, % at 25 µM | AID 434955 | M. tuberculosis H37Rv growth with meropenem, percent inhibition | 330,000 tested, 0.27% active; call rule not given here;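 note: growth measured after seven days incubation then overnight dye step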
RecA splice inh = Mtb RecA intein splicing inhibition | inhibition, % (concentration not given with the values) | cell-free RecA intein splicing, fluorescence | 290,000 tested, 0.75% active; in the data active = inhibition above about 30%
MazF activator = activators of E. coli MazEF toxin-antitoxin RNase | 350,000 tested, 0.32% active | activation, % at 20 µM | FAM/BHQ RNA-DNA oligo cleavage fluorescence, 5 h; in the data active = activation above about 50%
Target sequence (P0AE70 whole entry, looked up): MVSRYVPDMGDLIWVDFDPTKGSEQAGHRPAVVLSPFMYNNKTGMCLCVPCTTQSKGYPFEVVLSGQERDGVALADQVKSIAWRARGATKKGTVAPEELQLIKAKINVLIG
Rv3671c protease = Rv3671c (M. tuberculosis) protease inhibition; P9WHR9; AID 2606; 320,000 tested, 0.048% active; inhibition, % at 5.96 µM; in the data active = inhibition above about 38%;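 note: extracellular domain of Rv3671c used as enzyme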
Hits are given with their value; . = inactive; / = not tested or not shown; + = active, no number.

SMILES	TcdB inh	Mtb UGM inh	Mtb betalactam	RecA splice inh	MazF activator	Rv3671c protease
COc1ccc(NC(=O)c2sc3nc(-c4cccnc4)ccc3c2N)cc1OC	.	.	.	.	+	.
CC1CCN(C(=O)c2ccc3c(c2)C(=O)c2ccccc2-3)CC1	.	/	/	/	.	/
O=C(COC(=O)c1ccco1)c1ccc2ccccc2c1	/	.	.	.	.	.
CN(C)c1ccc(N=Cc2nc(-c3ccccc3)oc2OC(=O)c2ccccc2)cc1	/	.	.	.	353.6	.
CCc1ccc2oc(-c3cc(N)ccc3Cl)nc2c1	14.3	.	.	.	.	.
Cc1ccc(S(=O)(=O)N/N=C/c2ccc(C(=O)O)cc2)cc1	/	.	.	.	.	.
COc1ccc(C(c2c(C)n(C)n(-c3ccccc3)c2=O)c2c(C)n(C)n(-c3ccccc3)c2=O)cc1OC	.	.	.	/	.	.
COc1cc2c3nnc(-c4ccc(F)cc4)c-3cn(Cc3ccccc3)c2cc1OC	.	.	.	.	+	.
C[C@@H]1CN([C@@H](C)CO)C(=O)c2cc(NC(=O)Nc3ccc(C(F)(F)F)cc3)ccc2O[C@@H]1CN(C)Cc1ccc(C(=O)Nc2ccccc2N)cc1	.	/	/	/	/	/
O=C(CCN1C(=O)/C(=C/c2ccc(Cl)cc2)SC1=S)Nc1cccc(C(=O)O)c1	.	.	.	.	.	.
Cc1ccc(CN(C)C[C@H]2OCc3cnnn3CCCC(=O)N([C@H](C)CO)C[C@H]2C)cc1	.	/	/	/	/	/
Cc1nc(-c2ccccn2)nc(SCC(=O)c2ccc(F)cc2)c1Cl	11.8	.	.	.	.	.
COCc1c(Br)c(C)nc(OCC(=O)N/N=C/c2ccc(C)o2)c1C#N	11	.	.	.	.	.
COc1ccc(-c2cc(=O)c3cc(OC)ccc3o2)cc1	.	.	.	.	.	.
CCCc1cc(=O)n2[nH]c(-c3ccccc3)cc2n1	/	.	.	.	.	.
CCC(=O)N1CCC2(CC1)CN(S(=O)(=O)c1ccccc1)[C@@H](CO)c1[nH]c3cc(OC)ccc3c12	.	/	/	/	/	/
COc1ccc2sc3cccc(NCCN(C)C)c3c(=O)c2c1	.	/	/	/	/	/
Cc1ccc(NS(=O)(=O)c2ccc(NC(=O)c3cccs3)cc2)cc1	/	.	.	.	73.6	.
C[C@@H]1CN([C@@H](C)CO)C(=O)c2cc(-c3cccc(F)c3)cnc2O[C@@H]1CN(C)C(=O)C1CCC1	.	/	/	/	/	/
Cc1noc(C)c1NC(=O)Nc1ccc2c(c1)C(=O)N(C)[C@H]1CC[C@@H](CC(=O)N(C)C)O[C@H]1CO2	.	/	/	/	/	/
CCN1[C@@H]2c3ccc(-c4ccc(OC)cc4)c(=O)n3C[C@@H]2[C@@H](CO)[C@@H]1C(=O)NCCN1CCCCC1	.	/	/	/	/	/
O=[N+]([O-])c1c(NCCO)cc(N2CCCCCC2)c2nonc12	.	.	.	.	.	.
CCCCn1c(=S)[nH]c2c(=O)n(C)c(=O)n(C)c21	52	/	/	/	.	/
C[C@H](CO)N1C[C@H](C)[C@H](CN(C)CC2CCCCC2)Oc2ccc(NC(=O)Cc3cn(C)c4ccccc34)cc2CC1=O	.	/	/	/	/	/
CN(C)CCNc1ccc(CO)c2sc3ccc(O)cc3c(=O)c12	25.1	/	/	/	.	/
SMILES	TcdB inh	Mtb UGM inh	Mtb betalactam	RecA splice inh	MazF activator	Rv3671c protease
Cc1noc(C)c1NC(=O)Nc1ccc2c(c1)C(=O)N([C@@H](C)CO)C[C@@H](C)[C@@H](CN(C)Cc1ccncc1)O2	.	/	/	/	/	/
O=C(OCCN1C(=O)c2cccc3c(N4CCOCC4)ccc(c23)C1=O)c1ccccc1Cl	/	22	.	.	.	.
C[C@@H]1CCCCO[C@@H](CN(C)CC2CCCCC2)[C@H](C)CN([C@@H](C)CO)C(=O)c2cc(NS(C)(=O)=O)ccc2O1	.	/	/	/	/	/
CCOC(=O)Cc1csc(NC(=O)Cn2cnc3c2c(=O)n(C)c(=O)n3C)n1	.	.	.	.	.	.
CC(C)=CCc1cc(-c2oc3cc(O)cc(O)c3c(=O)c2O)ccc1O	.	.	.	.	57.4	.
Cc1ccc(Cn2c(=N)c(S(=O)(=O)c3ccc(Br)cc3)cc3c(=O)n4ccccc4nc32)cc1	/	.	.	.	.	.
c1ccc2sc(NC3=NCN(Cc4ccc5c(c4)OCO5)CN3)nc2c1	/	.	.	.	.	.
O=C(O)c1cccc(N2C(=O)/C(=C/c3ccc(SCc4ccc(Cl)cc4)o3)SC2=S)c1	.	/	/	/	574	/
COc1ccccc1NC(=O)N[C@H]1C=C[C@H](CC(=O)N[C@@H](C)c2ccccc2)O[C@@H]1CO	.	/	/	/	/	/
CC1=NOC(=O)/C1=C\c1ccc(-c2cccc(Cl)c2)o1	/	.	.	.	.	.
COc1ccc(N=Cc2c(O)n(-c3cccc(C)n3)c(=O)c3ccccc23)c(OC)c1	.	19.6	.	.	277.5	.
CCC(Sc1nc2ncccc2[nH]1)C(=O)NC1CCC(C)CC1 (configuration not stated)	.	.	.	.	138.2	.
O=C(C[C@H]1CC[C@@H]2[C@H](COC[C@@H](O)CN2C(=O)Nc2ccc(Cl)c(Cl)c2)O1)NCc1ccncc1	18.1	/	/	/	/	/
Fc1ccccc1-c1nc(NCC2CC2)nc2ccsc12	.	/	/	/	/	/
CCN1C(=O)C(=O)N(CC(=O)c2cc(C)n(C3CC3)c2C)C1=O	.	.	.	/	.	.
O=c1c(O)c(-c2ccccc2)oc2cc(O)cc(O)c12	.	/	.	/	.	.
O=C(Oc1ccc2ccccc2c1)c1ccco1	/	.	.	35.3	.	.
Cc1ccc(CNC(=O)Cn2ncn3cccc3c2=O)cc1	.	.	.	.	.	.
COc1ccccc1-n1nnnc1SCC(=O)NCC1CCCO1 (configuration not stated)	.	.	.	.	.	.
NNS(=O)(=O)c1ccc(Sc2ccccn2)c([N+](=O)[O-])c1	.	.	.	.	220.2	.
CC1=CC2=NC(=O)/C(=C\c3ccc(-c4cccc(Cl)c4)o3)C(=N)N2O1	.	.	.	.	84	.
COc1ccc(NC(=O)Nc2cccc3c2O[C@H](CN(C)S(=O)(=O)c2ccc(Cl)cc2)[C@@H](C)CN([C@@H](C)CO)C3=O)cc1	.	/	/	/	/	/
c1ccc(CN2CN=C(Nc3nc4ccccc4s3)NC2)cc1	/	.	.	.	56	.
COc1ccc(Cn2cc3c(-c4ccc(F)cc4)nnc-3c3cc(OC)c(OC)cc32)cc1	.	.	.	/	557.9	.
Cc1ccccc1Cn1cccc1/C=C1/C(=N)N2C=CSC2=NC1=O	/	.	.	.	163.6	.
Cc1ccc(N=Cc2ccc(O)cc2O)cc1F	/	.	.	.	194.3	.
O=C(Cn1ccc(NC(=O)OCc2ccccc2)nc1=O)NCc1ccc2c(c1)OCO2	.	.	.	/	58.2	.
C[C@H]1CN([C@@H](C)CO)C(=O)c2cc(NC(=O)Cc3cn(C)c4ccccc34)ccc2O[C@@H]1CN(C)C	.	/	/	/	/	/
COc1cc(C(=O)Oc2cc(N)n(S(=O)(=O)c3ccc(F)cc3)n2)cc(OC)c1OC	.	.	.	.	245	.

Bioassay records as filed in PubChem.
